From the supplement of paper PMC10849652
About 7,900 targets were measured; listed, in parts, are those with a hit and a random draw of the rest. About 0.6% of all pairs of compound and target were hits.

How the values were obtained:
Assay in all cases: log2 fold change, soluble protein after heating vs DMSO (PISA); higher = thermal stabilisation; K562 cells, 10 uM, 30 min; active = over 0.2 and 3.5 SD of the protein, either way, in both replicates (recomputed)
[1] = compound: C1=CC=C(C=C1)[C@H](COC2=CC3=C(C=C2)NC(=O)N3)NC(=O)C4=CC=CN(C4=O)CC5=CC(=C(C=C5)F)F
In short: (§1)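 Quantification of soluble protein used TMTpro 16plex LC-MS/MS, with channel sums equalised. Samples were the supernatant after 21,000xg for 90 min of pooled aliquots from K562 cells (2×10^6 cells/mL) treated with 10 μM compound for 30 min, heated for 3 min over 48°C-58°C, and extracted in PBS with 0.5% NP-40 at 4°C. Values, from duplicates, describe thermal stability against control samples on a log2 fold-change scale.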

[2] = compound: CC1=C(SC2=C1C(=N[C@H](C3=NN=C(N32)C)CC(=O)N)C4=CC=C(C=C4)Cl)C
In short: as §1

[3] = compound: CC1=C2C(=CC=C1)N=C(N(C2=O)C3=CC=CC=C3C)CN4C=NC5=C(N=CN=C54)N
In short: as §1

[4] = compound: Cc1sc2c(c1C)C(c1ccc(Cl)cc1)=N[C@@H](CC(=O)OC(C)(C)C)c1nnc(C)n1-2
In short: as §1

[5] = compound: c1ccc([C@@H]2C[C@H]2NC2CCNCC2)cc1
In short: as §1

Measured: log2 fold change

ATP6AP1 (UniProt Q15904)
inactive: [1] 0.014 | [2] -0.069 | [3] -0.009 | [4] -0.055 | [5] -0.022

B4GALT1 (UniProt P15291)
inactive: [1] 0.034 | [2] 0.057 | [3] -0.065 | [4] -0.022 | [5] -0.042

BSCL2 isoform 4 (UniProt Q96G97)
Sequence of UniProt Q96G97 (Q96G97 whole entry, looked up): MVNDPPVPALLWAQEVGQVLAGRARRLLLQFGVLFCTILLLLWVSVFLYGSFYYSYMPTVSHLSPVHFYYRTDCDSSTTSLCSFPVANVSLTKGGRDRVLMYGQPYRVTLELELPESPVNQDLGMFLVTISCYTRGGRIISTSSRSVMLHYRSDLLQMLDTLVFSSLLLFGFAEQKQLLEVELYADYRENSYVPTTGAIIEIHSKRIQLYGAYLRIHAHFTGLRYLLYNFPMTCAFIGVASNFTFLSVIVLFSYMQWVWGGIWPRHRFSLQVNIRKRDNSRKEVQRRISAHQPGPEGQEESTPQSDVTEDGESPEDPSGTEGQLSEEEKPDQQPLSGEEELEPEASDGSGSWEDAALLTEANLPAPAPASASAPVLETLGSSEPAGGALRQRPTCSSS
inactive: [1] -0.07 | [2] 0.106 | [3] -0.084 | [4] 0.027 | [5] -0.127

AAMP (UniProt Q13685)
inactive: [1] -0.015 | [2] -0.013 | [3] 0.014 | [4] -0.032 | [5] 0.021

BCCIP (UniProt Q9P287)
inactive: [1] -0.044 | [2] -0.018 | [3] 0 | [4] -0.037 | [5] -0.062

AP2S1 (UniProt P53680)
inactive: [1] -0.013 | [2] -0.007 | [3] -0.036 | [4] 0.037 | [5] 0.043

BRIX1 (UniProt Q8TDN6)
Sequence of UniProt Q8TDN6 (Q8TDN6 whole entry, looked up): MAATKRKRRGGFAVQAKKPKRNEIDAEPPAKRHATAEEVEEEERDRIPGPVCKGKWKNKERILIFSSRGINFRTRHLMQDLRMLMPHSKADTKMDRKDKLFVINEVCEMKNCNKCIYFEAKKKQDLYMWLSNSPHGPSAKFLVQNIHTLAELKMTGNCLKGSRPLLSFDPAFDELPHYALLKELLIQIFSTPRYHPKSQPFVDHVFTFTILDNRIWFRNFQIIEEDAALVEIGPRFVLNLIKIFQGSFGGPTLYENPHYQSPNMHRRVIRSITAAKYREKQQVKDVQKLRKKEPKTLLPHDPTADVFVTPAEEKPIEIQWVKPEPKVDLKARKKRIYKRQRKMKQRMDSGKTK
inactive: [1] 0.093 | [2] -0.349 | [3] -0.242 | [4] 0.244 | [5] -0.007

AGPS (UniProt O00116)
inactive: [1] -0.046 | [2] 0.081 | [3] 0.079 | [4] -0.031 | [5] -0.051

ALDH9A1 isoform 3 (UniProt P49189)
inactive: [1] -0.007 | [2] 0.029 | [3] 0.019 | [4] -0.019 | [5] 0.028

ACAD9 (UniProt Q9H845)
inactive: [1] 0.012 | [2] 0.028 | [3] 0.031 | [4] 0.022 | [5] 0.009

ALKBH4 (UniProt Q9NXW9)
Sequence of UniProt Q9NXW9 (Q9NXW9 whole entry, looked up): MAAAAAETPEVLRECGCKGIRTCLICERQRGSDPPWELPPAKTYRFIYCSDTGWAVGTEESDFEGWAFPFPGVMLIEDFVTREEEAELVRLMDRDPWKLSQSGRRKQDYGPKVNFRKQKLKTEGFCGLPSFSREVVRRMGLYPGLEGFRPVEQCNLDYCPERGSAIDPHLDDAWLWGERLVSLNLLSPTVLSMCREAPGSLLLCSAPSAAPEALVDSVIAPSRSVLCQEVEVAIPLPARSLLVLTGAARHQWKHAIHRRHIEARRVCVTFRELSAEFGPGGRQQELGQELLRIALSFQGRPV
inactive: [1] 0.023 | [2] -0.063 | [3] -0.078 | [4] 0.079 | [5] -0.033

ATF1 (UniProt P18846)
active: [5] -0.391
inactive: [1] -0.054 | [2] 0.11 | [3] -0.001 | [4] -0.014

BRD3 (UniProt Q15059)
inactive: [1] 0.002 | [3] 0 | [5] -0.021
active: [2] 1.9 | [4] 1.56

ATP13A2 (UniProt Q9NQ11)
Sequence of UniProt Q9NQ11 (Q9NQ11 whole entry, looked up): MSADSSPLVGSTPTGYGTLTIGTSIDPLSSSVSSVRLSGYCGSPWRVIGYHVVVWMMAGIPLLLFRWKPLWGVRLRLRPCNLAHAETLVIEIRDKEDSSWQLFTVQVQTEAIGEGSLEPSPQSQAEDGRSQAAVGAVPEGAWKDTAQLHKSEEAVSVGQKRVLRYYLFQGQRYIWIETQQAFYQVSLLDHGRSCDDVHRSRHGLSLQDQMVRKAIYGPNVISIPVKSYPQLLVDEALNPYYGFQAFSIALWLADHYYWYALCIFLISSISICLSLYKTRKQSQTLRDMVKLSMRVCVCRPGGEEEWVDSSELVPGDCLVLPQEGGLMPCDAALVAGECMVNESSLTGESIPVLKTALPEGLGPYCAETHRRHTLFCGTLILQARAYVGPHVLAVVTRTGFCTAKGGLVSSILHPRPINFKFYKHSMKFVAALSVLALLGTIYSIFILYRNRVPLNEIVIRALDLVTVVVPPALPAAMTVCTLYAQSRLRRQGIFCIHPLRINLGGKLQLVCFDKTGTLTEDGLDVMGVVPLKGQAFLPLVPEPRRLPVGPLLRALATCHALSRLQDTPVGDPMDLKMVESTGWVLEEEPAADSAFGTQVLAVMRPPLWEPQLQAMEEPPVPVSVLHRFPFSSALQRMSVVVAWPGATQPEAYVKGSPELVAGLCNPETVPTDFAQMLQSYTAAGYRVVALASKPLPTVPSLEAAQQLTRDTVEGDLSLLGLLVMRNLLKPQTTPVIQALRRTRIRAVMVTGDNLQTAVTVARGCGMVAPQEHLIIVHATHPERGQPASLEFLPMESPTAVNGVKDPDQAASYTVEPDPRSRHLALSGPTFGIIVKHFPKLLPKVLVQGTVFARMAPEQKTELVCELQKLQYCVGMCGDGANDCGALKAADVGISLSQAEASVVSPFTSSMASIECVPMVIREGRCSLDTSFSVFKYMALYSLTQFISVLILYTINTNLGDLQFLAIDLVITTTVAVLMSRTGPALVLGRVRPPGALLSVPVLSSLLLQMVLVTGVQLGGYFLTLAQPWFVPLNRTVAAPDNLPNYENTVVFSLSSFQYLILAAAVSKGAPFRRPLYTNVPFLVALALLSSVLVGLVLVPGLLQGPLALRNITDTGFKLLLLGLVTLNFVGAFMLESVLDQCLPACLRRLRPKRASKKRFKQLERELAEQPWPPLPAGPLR
inactive: [1] 0.031 | [2] -0.075 | [3] 0.007 | [4] -0.062 | [5] 0.092

ACADVL isoform 3 (UniProt P49748)
Sequence of UniProt P49748 (P49748 whole entry, looked up): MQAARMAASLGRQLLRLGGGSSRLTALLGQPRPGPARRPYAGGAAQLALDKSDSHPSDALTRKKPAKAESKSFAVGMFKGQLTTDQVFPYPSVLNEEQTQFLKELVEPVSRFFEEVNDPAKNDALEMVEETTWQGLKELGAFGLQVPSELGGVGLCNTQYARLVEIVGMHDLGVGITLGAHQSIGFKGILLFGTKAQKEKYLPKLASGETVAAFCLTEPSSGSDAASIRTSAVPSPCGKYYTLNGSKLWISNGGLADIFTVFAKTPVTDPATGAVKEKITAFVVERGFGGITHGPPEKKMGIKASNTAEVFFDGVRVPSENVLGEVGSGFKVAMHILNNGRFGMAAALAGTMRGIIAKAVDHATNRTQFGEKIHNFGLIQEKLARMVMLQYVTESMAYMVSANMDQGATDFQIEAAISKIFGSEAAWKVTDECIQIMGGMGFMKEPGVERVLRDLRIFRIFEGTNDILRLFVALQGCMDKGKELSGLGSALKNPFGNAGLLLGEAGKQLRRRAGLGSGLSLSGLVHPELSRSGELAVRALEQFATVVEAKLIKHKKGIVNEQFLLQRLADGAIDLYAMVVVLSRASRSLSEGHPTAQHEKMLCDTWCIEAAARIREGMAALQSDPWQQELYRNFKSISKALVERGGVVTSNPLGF
inactive: [1] 0.019 | [2] 0.05 | [3] 0.009 | [4] -0.011 | [5] -0.018

AGO1 (UniProt Q9UL18)
inactive: [1] -0.05 | [2] -0.066 | [3] -0.114 | [4] -0.016 | [5] 0.05

ATAD3B (UniProt Q5T9A4)
inactive: [1] -0.02 | [2] -0.023 | [3] -0.055 | [4] 0.123 | [5] 0.025

AKR1C3 (UniProt P42330)
inactive: [1] 0.155 | [2] 0.049 | [3] 0.132 | [4] -0.038 | [5] -0.156

ATP6V0A2 (UniProt Q9Y487)
inactive: [1] 0.018 | [2] -0.044 | [3] -0.007 | [4] -0.059 | [5] -0.014

BZW1 isoform 3 (UniProt Q7L1Q6)
inactive: [1] -0.227 | [2] 0.002 | [3] 0.044 | [4] -0.044 | [5] -0.017

ATP5IF1 (UniProt Q9UII2)
Sequence of UniProt Q9UII2 (Q9UII2 whole entry, looked up): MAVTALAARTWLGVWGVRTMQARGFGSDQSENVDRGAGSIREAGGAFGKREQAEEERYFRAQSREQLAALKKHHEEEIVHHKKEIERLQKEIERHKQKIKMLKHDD
inactive: [1] 0.016 | [2] -0.087 | [3] -0.031 | [4] -0.013 | [5] -0.079

ADRM1 (UniProt Q16186)
inactive: [1] 0.007 | [2] -0.062 | [3] -0.001 | [4] -0.019 | [5] -0.01

BMP2K (UniProt Q9NSY1)
Sequence of UniProt Q9NSY1 (Q9NSY1 whole entry, looked up): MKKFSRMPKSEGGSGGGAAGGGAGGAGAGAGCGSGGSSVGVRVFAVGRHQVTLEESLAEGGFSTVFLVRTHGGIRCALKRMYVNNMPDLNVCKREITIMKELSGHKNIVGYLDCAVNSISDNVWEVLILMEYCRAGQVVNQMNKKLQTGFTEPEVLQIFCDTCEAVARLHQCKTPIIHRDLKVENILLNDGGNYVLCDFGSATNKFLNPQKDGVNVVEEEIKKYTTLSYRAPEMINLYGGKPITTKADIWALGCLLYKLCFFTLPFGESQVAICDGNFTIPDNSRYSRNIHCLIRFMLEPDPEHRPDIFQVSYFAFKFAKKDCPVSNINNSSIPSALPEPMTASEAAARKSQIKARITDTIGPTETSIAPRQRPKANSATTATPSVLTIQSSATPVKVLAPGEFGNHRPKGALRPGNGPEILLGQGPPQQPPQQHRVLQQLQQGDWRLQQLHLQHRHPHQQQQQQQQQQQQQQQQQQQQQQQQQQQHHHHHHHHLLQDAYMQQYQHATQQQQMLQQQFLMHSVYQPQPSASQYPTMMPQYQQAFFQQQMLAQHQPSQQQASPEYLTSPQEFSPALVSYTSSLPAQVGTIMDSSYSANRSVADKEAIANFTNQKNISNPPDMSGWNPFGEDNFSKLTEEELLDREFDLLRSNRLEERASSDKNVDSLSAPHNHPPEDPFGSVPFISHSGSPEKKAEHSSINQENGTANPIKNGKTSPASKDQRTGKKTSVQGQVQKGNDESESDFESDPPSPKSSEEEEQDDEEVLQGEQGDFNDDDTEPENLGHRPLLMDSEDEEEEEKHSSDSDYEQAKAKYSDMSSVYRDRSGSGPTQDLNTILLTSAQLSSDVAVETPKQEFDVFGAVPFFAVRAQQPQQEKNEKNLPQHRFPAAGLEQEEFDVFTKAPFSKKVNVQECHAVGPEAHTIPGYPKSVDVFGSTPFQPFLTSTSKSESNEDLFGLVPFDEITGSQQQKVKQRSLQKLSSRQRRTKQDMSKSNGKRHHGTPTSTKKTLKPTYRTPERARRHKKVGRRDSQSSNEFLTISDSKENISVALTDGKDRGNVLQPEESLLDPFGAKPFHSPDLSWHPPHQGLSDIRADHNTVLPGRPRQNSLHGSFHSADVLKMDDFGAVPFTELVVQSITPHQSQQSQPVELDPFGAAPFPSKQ
inactive: [1] 0.015 | [2] 0 | [3] -0.018 | [4] 0.035 | [5] -0.001

ALDH9A1 (UniProt P49189)
inactive: [1] 0.059 | [2] -0.193 | [3] 0.03 | [4] 0.098 | [5] 0.156

ACSL6 isoform 1 (UniProt Q9UKU0)
inactive: [1] 0.012 | [3] 0.29 | [4] -0.009

BRAF, A0A2R8Y8E0
inactive: [4] 0.162

ALDH2 isoform 2 (UniProt P05091)
inactive: [1] -0.092 | [3] 0.379 | [4] 0.074

ADD1 isoform 4 (UniProt P35611)
Sequence of UniProt P35611 (P35611 whole entry, looked up): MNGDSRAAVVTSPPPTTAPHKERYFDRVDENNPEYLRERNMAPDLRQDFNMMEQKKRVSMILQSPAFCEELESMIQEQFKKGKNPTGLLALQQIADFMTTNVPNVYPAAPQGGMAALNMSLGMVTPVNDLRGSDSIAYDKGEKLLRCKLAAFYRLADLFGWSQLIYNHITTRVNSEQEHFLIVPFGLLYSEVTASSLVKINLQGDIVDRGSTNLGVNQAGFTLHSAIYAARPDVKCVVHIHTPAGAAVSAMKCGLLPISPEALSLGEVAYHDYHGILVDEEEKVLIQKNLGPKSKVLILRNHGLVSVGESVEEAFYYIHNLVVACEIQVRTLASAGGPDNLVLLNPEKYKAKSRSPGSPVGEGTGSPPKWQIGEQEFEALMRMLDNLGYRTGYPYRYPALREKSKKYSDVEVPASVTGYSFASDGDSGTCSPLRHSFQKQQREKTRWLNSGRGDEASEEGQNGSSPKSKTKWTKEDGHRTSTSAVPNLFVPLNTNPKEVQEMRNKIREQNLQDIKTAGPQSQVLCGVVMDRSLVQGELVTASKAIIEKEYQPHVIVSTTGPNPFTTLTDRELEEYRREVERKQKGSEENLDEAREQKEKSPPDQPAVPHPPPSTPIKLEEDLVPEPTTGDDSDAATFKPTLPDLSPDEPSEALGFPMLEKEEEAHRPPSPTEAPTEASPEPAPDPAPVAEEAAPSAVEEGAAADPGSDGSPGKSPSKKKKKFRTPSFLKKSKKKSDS
inactive: [1] -0.03 | [2] 0.04 | [5] 0.217

AKNA (UniProt Q7Z591)
inactive: [2] 0.071 | [5] 0.206

AFDN isoform 1 (UniProt P55196)
inactive: [1] 0.038 | [2] -0.119 | [3] 0.029 | [5] 0.177

BRMS1 (UniProt Q9HCU9)
inactive: [4] -0.011

ALG14 (UniProt Q96F25)
inactive: [1] -0.008 | [2] 0.019 | [3] 0.241 | [4] 0.051 | [5] 0.006

AGAP3 isoform 4 (UniProt Q96P47)
inactive: [1] -0.08 | [2] -0.023 | [4] -0.006 | [5] 0.05

AUNIP isoform 2 (UniProt Q9H7T9)
inactive: [2] 0.031 | [3] 0.086 | [4] -0.001 | [5] -0.014

APOBEC3G (UniProt Q9HC16)
inactive: [1] 0.089 | [3] 0.436 | [4] 0.147

ACVR1 (UniProt Q04771)
inactive: [2] 0.061 | [3] 0.041 | [4] -0.218 | [5] 0.072

BAIAP2 isoform 4 (UniProt Q9UQB8)
inactive: [2] 0.029 | [4] -0.206 | [5] 0.151

ACTBL2 (UniProt Q562R1)
inactive: [1] -0.444 | [3] -0.201

BTBD6 (UniProt Q96KE9)
inactive: [1] 0.12 | [2] 0.073 | [3] 0.04 | [4] -0.117 | [5] -0.099

AARSD1 (UniProt Q9BTE6)
inactive: [1] -0.081 | [2] -0.267 | [5] -0.068

BAD (UniProt Q92934)
inactive: [1] -0.001 | [2] -0.042 | [3] -0.086 | [5] 0.032

ADPRH (UniProt P54922)
inactive: [1] -0.035 | [3] 0.344 | [4] -0.121

ABCA4 (UniProt P78363)
inactive: [1] 0.174 | [2] 0.297 | [4] 0.03 | [5] -0.128

BDH2 (UniProt Q9BUT1)
inactive: [1] -0.033 | [2] 0.087 | [3] -0.213 | [5] 0.12

AP4S1 (UniProt Q9Y587)
inactive: [1] -0.077 | [2] 0.133 | [3] 0.069 | [5] 0

APAF1 (UniProt O14727)
inactive: [2] 0.031 | [3] 0.112 | [5] 0.055

ARMC8 isoform 6 (UniProt Q8IUR7)
inactive: [1] 0.053 | [3] 0.088

AZI2 (UniProt Q9H6S1)
inactive: [1] 0.034 | [3] -0.047 | [4] 0.136

ADD3 isoform 2 (UniProt Q9UEY8)
inactive: [2] -0.075 | [3] -0.038 | [4] 0.007 | [5] 0

AP2S1 (UniProt M0QZ21)
inactive: [4] -0.014

ACTR1B (UniProt P42025)
inactive: [1] -0.049 | [2] 0.105 | [3] 0.034 | [4] 0.028 | [5] -0.029

ADAM15 (UniProt Q13444)
inactive: [1] -0.041 | [2] 0.059 | [3] 0.096 | [4] 0.08 | [5] 0

BAP18 isoform 3 (UniProt Q8IXM2)
inactive: [4] 0.041

AIF1 (UniProt P55008)
inactive: [1] -0.114 | [3] 0.04

AMD1 (UniProt P17707)
inactive: [1] -0.021 | [3] 0.168 | [4] -0.164

ATP6V0A1 isoform 3 (UniProt Q93050)
inactive: [1] 0.115 | [2] -0.07 | [3] 0.005 | [4] -0.07 | [5] -0.149

ASB6 (UniProt Q9NWX5)
inactive: [1] -0.065 | [3] 0.178

ARGLU1 (UniProt Q9NWB6)
inactive: [1] 0.072 | [2] -0.117 | [3] -0.013 | [4] 0.01 | [5] 0.096

ANGEL1 (UniProt Q9UNK9)
inactive: [1] -0.256 | [3] -0.172 | [4] -0.042

ACTR3B (UniProt Q9P1U1)
inactive: [3] -0.002 | [4] 0.173
